In one assay the test system is LOC_OS01G01410-cb001. As to the kind of experiment: thermal shift delta Tm vs DMSO control; higher = stronger stabilization (binding). The note with it: 12.5 µM; protein concentration 2 µM. An outline of the steps:
(§1)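 Compounds dissolved in DMSO were added to purified rice kinase domain constructs, which had been expressed in E. coli, for differential scanning fluorimetry. Each well held 19.5 μl of 2 μM kinase in 100 mM potassium phosphate pH 7.5, 150 mM NaCl, 10% glycerol and 5 × SYPRO Orange. Fluorescence was followed from 25°C to 95°C at a rate of 0.05°C/s. Shifts in Boltzmann-fitted melting temperature are triplicate means relative to DMSO-only protein.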
For `O=C1NC(=O)C(=Cc2ccc(-c3ccc(F)cc3)o2)S1` (stereo in doubt), the “thermal shift delta Tm” value was found to be 0.61 °C.
On the same count and under the same terms, under `CONC(=O)c1ccccc1Nc1cc(Nc2cc(C)nn2C(C)C)ncc1Cl` stands 0.19 °C.
For `O=C(O)c1ccc2c3c1cccc3c(=O)n1c3ccccc3nc21`, the “thermal shift delta Tm” value amounted to 3.12 °C.
Same read-out and setting: as for `OC1CCC(Oc2cccc3cnc(Nc4ccc5nc[nH]c5c4)nc23)CC1` (centres undefined), the figure is 5.55 °C; as for `CN1CCN(Cc2ccc(-c3cnc4[nH]cc(-c5ccc6[nH]ccc6c5)c4c3)cc2)CC1`, 3.79 °C.
The same measure, in the same setting: as for `Cc1cc(N2CCOCC2)cc2[nH]c(-c3c(NC[C@@H](O)c4cccc(Cl)c4)cc[nH]c3=O)nc12`, the figure is 4.78 °C; as for `S=C(NCc1ccc2c(c1)OCO2)N1CCN(c2ncnc3c2oc2ccccc23)CC1` [Amuvatinib (MP-470)], 0.66 °C; as for `COc1cc2c(N3CCN(C(=O)Nc4ccc(OC(C)C)cc4)CC3)ncnc2cc1OCCCN1CCCCC1` [Tandutinib (MLN518)], 0.23 °C.
Take `COc1cc(-c2cc(-c3ccc(N4CCNCC4)cc3)cnc2C)cc(OC)c1OC`: the “thermal shift delta Tm” value was determined as 1.74 °C.
Consider `O=C(Nc1ccc(OC(F)(F)F)cc1)c1sccc1NCc1ccnc2ccccc12`, for which the “thermal shift delta Tm” value was 1.17 °C.
On to `Cc1nc2ccc(-n3ncc(C(=O)c4cc5ccccc5[nH]4)c3N)cc2[nH]1`, for which the “thermal shift delta Tm” value worked out at 0.79 °C.
Regarding `CC(C)n1ncnc1-c1cn2c(n1)-c1ccc(O[C@@H](C)C(N)=O)cc1OCC2`, the “thermal shift delta Tm” value turned out to be 0.47 °C.
As to `O=C(O)[C@]1(Cc2cccc(Nc3nccs3)n2)CC[C@@H](Oc2cccc(Cl)c2F)CC1`, the “thermal shift delta Tm” value worked out at 1.81 °C.
Turning to `O=C(O)CCC(=O)Nc1ccc(Br)cn1` [Bikinin], the “thermal shift delta Tm” value worked out at 0.12 °C.
Take `CCOc1cc2ncc(C#N)c(Nc3ccc(OCc4ccccn4)c(Cl)c3)c2cc1NC(=O)/C=C/CN(C)C` [Neratinib (HKI-272)]: the “thermal shift delta Tm” value was 1.9 °C.
As to `O=C(Nc1cccc(C(F)(F)F)c1)c1cccc2cc(Oc3cc(CO)ncn3)ccc12`, the “thermal shift delta Tm” value is 0.74 °C.
Turning to `CC1(C)C=Cc2c(ccc3c2OC[C@@H](c2ccc(O)cc2O)C3)O1` [Glabridin], the “thermal shift delta Tm” value was 0.95 °C.
For `COc1ccccc1-c1cc(Nc2cccc(CS(N)(=O)=O)c2)ncn1`, the “thermal shift delta Tm” value came to 0.57 °C.
Consider `Cc1ccc(C(=O)Nc2ccc(Oc3cc4cnn(C)c4cc3-c3cn[nH]c3)c(F)c2)c(=O)n1-c1ccc(F)cc1`, for which the “thermal shift delta Tm” value worked out at 0.22 °C.
With `CCS(=O)(=O)c1cccc(-c2cc(C(=O)NC3CCN(C)CC3)c(C)c3[nH]c4ncc(C)cc4c23)c1`, the “thermal shift delta Tm” value stood at 3.99 °C.
Same read-out and setting: as for `CCc1cncnc1N1CCN(Cc2nc3ccc(C(F)(F)F)cc3[nH]2)CC1`, the figure is 0.68 °C; as for `Cc1ccc(NC(=O)c2ccc(CN3CCN(C)CC3)cc2)cc1Nc1nccc(-c2cccnc2)n1` [Imatinib (STI571)], 0.68 °C.
On to `CCn1c(=O)c(-c2ccc(Cl)cc2Cl)cc2cnc(Nc3ccc(N4CCNCC4)c(F)c3)nc21`, for which the “thermal shift delta Tm” value worked out at 5.82 °C.
Take `COc1cc(N2CCN(C)CC2)ccc1Nc1ncc2c(n1)N(C)c1ccccc1C(=O)N2`: the “thermal shift delta Tm” value is 0.72 °C.
Still for that read-out and setting: under `CCn1c(-c2nonc2N)nc2cnc(Oc3cccc(NC(=O)c4ccc(OCCN5CCOCC5)cc4)c3)cc21` stands 0.15 °C; under `O=C1Cc2c([nH]c3ccc(Br)cc23)-c2ccccc2N1` [Kenpaullone], 1.3 °C.
The same measure, in the same setting: under `COC(=O)Nc1ccc(-c2nc(N3CCOCC3)c3cnn(C4CCN(C(=O)OC)CC4)c3n2)cc1` stands 0.48 °C; under `Nc1ncc(-c2ccnc(Nc3ccncc3)n2)c(CC2CC2)n1`, 0.71 °C.
For the compound `C=CC(=O)Nc1ccc2ncnc(Nc3cccc(Br)c3)c2c1`, the “thermal shift delta Tm” value was 0.7 °C.
Still for that read-out and setting: under `COc1nccc(-c2c(-c3ccc(F)cc3)ncn2C2CCC(O)CC2)n1` (centres undefined) stands -0.16 °C; under `CC(C)Nc1cc(-c2c[nH]c(C(=O)N[C@H](CO)c3cccc(Cl)c3)c2)c(Cl)cn1`, 6.3 °C.
On to `CN1CCN(Cc2ccc(NC(=O)Nc3ccc(Oc4ccnc(N)n4)cc3)cc2C(F)(F)F)CC1`, for which the “thermal shift delta Tm” value is 0.75 °C.
With `O=C(NCCO)c1cccc(-c2cc(Nc3ccc(OC(F)(F)F)cc3)ncn2)c1`, the “thermal shift delta Tm” value was determined as 0.32 °C.
Turning to `CC(C)(O)CNc1ncc(-c2ccnc(Nc3ccnc(Cl)c3)n2)c(CC2CC2)n1`, the “thermal shift delta Tm” value turned out to be 0.77 °C.
Take `O=C1NC(=O)C(c2ccccc2[N+](=O)[O-])=C1Nc1ccc(O)c(Cl)c1`: the “thermal shift delta Tm” value stood at 0.62 °C.
As for `CCOc1cc(N2CCC(O)CC2)ccc1Nc1ncc2c(n1)N(C)c1ccccc1C(=O)N2C`, the “thermal shift delta Tm” value came out at 0.48 °C.
Same read-out and setting: as for `COc1ccc(-c2ccc3ncc4c(c3c2)n(-c2ccc(N3CCNCC3)c(C(F)(F)F)c2)c(=O)n4C)cn1`, the figure is 1.5 °C.

In the next assay the test system is LOC_OS01G02750-cb003. The description is as above. The note with it: 12.5 µM; protein concentration 2 µM. The essentials: as §1
For `O=C1NC(=O)C(=Cc2ccc(-c3ccc(F)cc3)o2)S1` (stereo in doubt), the “thermal shift delta Tm” value is 1.08 °C.
Same read-out and setting: under `CONC(=O)c1ccccc1Nc1cc(Nc2cc(C)nn2C(C)C)ncc1Cl` stands 1.48 °C.
Regarding `O=C(O)c1ccc2c3c1cccc3c(=O)n1c3ccccc3nc21`, the “thermal shift delta Tm” value was 0.97 °C.
On the same count and under the same terms, under `OC1CCC(Oc2cccc3cnc(Nc4ccc5nc[nH]c5c4)nc23)CC1` (centres undefined) stands 6.21 °C.
As to `CN1CCN(Cc2ccc(-c3cnc4[nH]cc(-c5ccc6[nH]ccc6c5)c4c3)cc2)CC1`, the “thermal shift delta Tm” value was 5.34 °C.
On to `Cc1cc(N2CCOCC2)cc2[nH]c(-c3c(NC[C@@H](O)c4cccc(Cl)c4)cc[nH]c3=O)nc12`, for which the “thermal shift delta Tm” value was found to be 2.98 °C.
`S=C(NCc1ccc2c(c1)OCO2)N1CCN(c2ncnc3c2oc2ccccc23)CC1` [Amuvatinib (MP-470)]: the “thermal shift delta Tm” value is -0.56 °C.
With `COc1cc2c(N3CCN(C(=O)Nc4ccc(OC(C)C)cc4)CC3)ncnc2cc1OCCCN1CCCCC1` [Tandutinib (MLN518)], the “thermal shift delta Tm” value was determined as 1.12 °C.
Same read-out and setting: as for `COc1cc(-c2cc(-c3ccc(N4CCNCC4)cc3)cnc2C)cc(OC)c1OC`, the figure is 0.65 °C; as for `O=C(Nc1ccc(OC(F)(F)F)cc1)c1sccc1NCc1ccnc2ccccc12`, 2.66 °C.
Same read-out and setting: under `Cc1nc2ccc(-n3ncc(C(=O)c4cc5ccccc5[nH]4)c3N)cc2[nH]1` stands 1.12 °C.
Still for that read-out and setting: under `CC(C)n1ncnc1-c1cn2c(n1)-c1ccc(O[C@@H](C)C(N)=O)cc1OCC2` stands 1.25 °C; under `O=C(O)[C@]1(Cc2cccc(Nc3nccs3)n2)CC[C@@H](Oc2cccc(Cl)c2F)CC1`, 1.68 °C.
Regarding `O=C(O)CCC(=O)Nc1ccc(Br)cn1` [Bikinin], the “thermal shift delta Tm” value was determined as 0.77 °C.
In the case of `CCOc1cc2ncc(C#N)c(Nc3ccc(OCc4ccccn4)c(Cl)c3)c2cc1NC(=O)/C=C/CN(C)C` [Neratinib (HKI-272)], the “thermal shift delta Tm” value stood at 1.42 °C.
On the same count and under the same terms, as for `O=C(Nc1cccc(C(F)(F)F)c1)c1cccc2cc(Oc3cc(CO)ncn3)ccc12`, the figure is 0.11 °C.
Turning to `CC1(C)C=Cc2c(ccc3c2OC[C@@H](c2ccc(O)cc2O)C3)O1` [Glabridin], the “thermal shift delta Tm” value worked out at 3.18 °C.
With `COc1ccccc1-c1cc(Nc2cccc(CS(N)(=O)=O)c2)ncn1`, the “thermal shift delta Tm” value amounted to 1.83 °C.
Same read-out and setting: under `Cc1ccc(C(=O)Nc2ccc(Oc3cc4cnn(C)c4cc3-c3cn[nH]c3)c(F)c2)c(=O)n1-c1ccc(F)cc1` stands 3.21 °C; under `CCS(=O)(=O)c1cccc(-c2cc(C(=O)NC3CCN(C)CC3)c(C)c3[nH]c4ncc(C)cc4c23)c1`, 0.8 °C.
Turning to `CCc1cncnc1N1CCN(Cc2nc3ccc(C(F)(F)F)cc3[nH]2)CC1`, the “thermal shift delta Tm” value came to 1.15 °C.
Turning to `Cc1ccc(NC(=O)c2ccc(CN3CCN(C)CC3)cc2)cc1Nc1nccc(-c2cccnc2)n1` [Imatinib (STI571)], the “thermal shift delta Tm” value amounted to 0 °C.
Turning to `CCn1c(=O)c(-c2ccc(Cl)cc2Cl)cc2cnc(Nc3ccc(N4CCNCC4)c(F)c3)nc21`, the “thermal shift delta Tm” value stood at 1.71 °C.
Turning to `COc1cc(N2CCN(C)CC2)ccc1Nc1ncc2c(n1)N(C)c1ccccc1C(=O)N2`, the “thermal shift delta Tm” value came out at 1.11 °C.
With `CCn1c(-c2nonc2N)nc2cnc(Oc3cccc(NC(=O)c4ccc(OCCN5CCOCC5)cc4)c3)cc21`, the “thermal shift delta Tm” value was found to be 1.24 °C.
On to `O=C1Cc2c([nH]c3ccc(Br)cc23)-c2ccccc2N1` [Kenpaullone], for which the “thermal shift delta Tm” value stood at 3.93 °C.
As to `COC(=O)Nc1ccc(-c2nc(N3CCOCC3)c3cnn(C4CCN(C(=O)OC)CC4)c3n2)cc1`, the “thermal shift delta Tm” value is 0.7 °C.
In the case of `Nc1ncc(-c2ccnc(Nc3ccncc3)n2)c(CC2CC2)n1`, the “thermal shift delta Tm” value is 1.52 °C.
As to `C=CC(=O)Nc1ccc2ncnc(Nc3cccc(Br)c3)c2c1`, the “thermal shift delta Tm” value was -0.16 °C.
Still for that read-out and setting: as for `COc1nccc(-c2c(-c3ccc(F)cc3)ncn2C2CCC(O)CC2)n1` (centres undefined), the figure is 1.24 °C; as for `CC(C)Nc1cc(-c2c[nH]c(C(=O)N[C@H](CO)c3cccc(Cl)c3)c2)c(Cl)cn1`, 1.26 °C; as for `CN1CCN(Cc2ccc(NC(=O)Nc3ccc(Oc4ccnc(N)n4)cc3)cc2C(F)(F)F)CC1`, 4.82 °C.
On the same count and under the same terms, under `O=C(NCCO)c1cccc(-c2cc(Nc3ccc(OC(F)(F)F)cc3)ncn2)c1` stands 0.32 °C; under `CC(C)(O)CNc1ncc(-c2ccnc(Nc3ccnc(Cl)c3)n2)c(CC2CC2)n1`, 0.82 °C; under `O=C1NC(=O)C(c2ccccc2[N+](=O)[O-])=C1Nc1ccc(O)c(Cl)c1`, -1.98 °C.
On to `CCOc1cc(N2CCC(O)CC2)ccc1Nc1ncc2c(n1)N(C)c1ccccc1C(=O)N2C`, for which the “thermal shift delta Tm” value turned out to be 0.5 °C.
Turning to `COc1ccc(-c2ccc3ncc4c(c3c2)n(-c2ccc(N3CCNCC3)c(C(F)(F)F)c2)c(=O)n4C)cn1`, the “thermal shift delta Tm” value came to 2.95 °C.

Source of the values: the supplement of paper PMC9694430.
